Source: publication PMC5540273 (PLoS ONE, 2017)
Read-outs that look alike come from different tables or passages of the source.

Key:
[1] = test system: GRK4; conditions: concentration: 1 μM, replicates: in singlicate; n = 1
[2] = test system: GRK7; conditions: concentration: 1 μM, replicates: in singlicate; n = 1
[3] = test system: GSK3A; conditions: concentration: 1 μM, replicates: in singlicate; n = 1
[4] = test system: GSK3B; conditions: n = 1
[5] = test system: T1, HASPIN; conditions: concentration: 1 μM, replicates: in singlicate; n = 1
T1 construct: gene GSG2

[6] = test system: HCK; conditions: concentration: 1 μM, replicates: in singlicate; n = 1
[7] = test system: HIPK1; conditions: concentration: 1 μM, replicates: in singlicate; n = 1
[8] = test system: HIPK2; conditions: concentration: 1 μM, replicates: in singlicate; n = 1
[9] = test system: HIPK3; conditions: concentration: 1 μM, replicates: in singlicate; n = 1
[10] = test system: HIPK4; conditions: concentration: 1 μM, replicates: in singlicate; n = 1
[11] = concentration: 1 μM, replicates: in singlicate
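Note: KINOMEscan kinase panel screen.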

SMILES | %Inh [1] | %Inh [2] | %Inh [3] | %Inh [4, 11] | %Inh [5] | %Inh [6] | %Inh [7] | %Inh [8] | %Inh [9] | %Inh [10] | %Inh ([4]; 1 µM)
COc1cc(Nc2nccc(N3CCC(NC(=O)c4cccc(NC(C)=O)c4)C3)n2)cc(OC)c1OC (centres unmarked) [GSK1379754] | 18% | 0% | 0% | 0% | 30% | 0% | 3% | 0% | 0% | 0% | –
C[C@@H](Oc1cc(-n2cnc3ccc(NC(=O)NC(C)(C)C)cc32)sc1C(N)=O)c1ccccc1Cl [GSK346294] | 0% | 0% | 18% | 21% | 1% | 0% | 9% | 0% | 26% | 0% | –
Cc1cn2c(=O)cc(N3CCOCC3)nc2n1Cc1cccc(Cl)c1Cl [GSK2334006] | 0% | 0% | 11% | 13% | 11% | 16% | 0% | 0% | 18% | 6% | –
Cl.Nc1ncnc2occ(-c3ccc(NC(=O)Nc4cc(C(F)(F)F)ccc4F)cc3)c12 [SB-707548] | 0% | 0% | 68% | 8% | 0% | 71% | 63% | 50% | 77% | 99.2% | –
CN(C1=C(c2ccccc2)C(=O)NC1=O)c1ccccc1 [SB-334860] | 0% | 0% | 13% | – | 0% | 0% | 3% | 0% | 15% | 2% | 0%
COc1ccc(Nc2nccc(N3CCC(NC(=O)Nc4cccc(C(C)=O)c4)C3)n2)cc1 (centres unmarked) [GSK1379731] | 0% | 0% | 22% | 7% | 17% | 0% | 0% | 0% | 1% | 0% | –
Cn1cc(-c2ccc3c(c2)CCN3C(=O)Cc2ccccc2Cl)c2c(N)ncnc21 [GSK2608885] | 0% | 0% | 0% | 9% | 0% | 99.4% | 0% | 0% | 14% | 36% | –
Cc1c2ccc(N(C)c3ccnc(Nc4cccc(S(N)(=O)=O)c4)n3)cc2nn1Cc1ccccc1.Cl.Cl [GW787226] | 21% | 0% | 0% | 0% | 0% | 91.7% | 23% | 0% | 0% | 0% | –
CN1c2ccc(NCc3ccc(F)cc3)cc2-c2c(cnn2C)S1(=O)=O | 0% | 0% | 22% | 0% | 37% | 8% | 6% | 0% | 0% | 0% | –
CCn1cnc2c(N)ncnc21 [GW345098] | 0% | 0% | 6% | 9% | 25% | 30% | 33% | 5% | 30% | 0% | –
N#Cc1ccc(-c2cc(-c3c[nH]nc3-c3ccccn3)ccn2)cc1 [GW693028] | 3% | 0% | 12% | 4% | 0% | 0% | 0% | 0% | 0% | 0% | –
Cc1nnc(-c2ccc3ncc(-c4ccc(S(C)=O)cc4)n3c2)o1 (centres unmarked) | 0% | 16% | 1% | 1% | 30% | 0% | 21% | 40% | 16% | 5% | –
Nc1nc(-c2ccc3c(N)n[nH]c3c2)cc(N2CCCC2)n1 [GSK2227430] | 0% | 0% | 0% | 0% | 0% | 0% | 5% | 0% | 0% | 0% | –
COc1ccc(S(=O)(=O)NC2CCN(c3cc(C)nc(Nc4cccc(C#N)c4)n3)CC2)cc1.O=C(O)C(F)(F)F [GSK1653539] | 0% | 0% | 6% | 0% | 22% | 0% | 0% | 0% | 4% | 0% | –
CCc1ccnc(/C=C/c2n[nH]c3cc(Sc4ccccc4C(=O)NC)ccc23)c1 | 2% | 0% | 2% | 6% | 11% | 0% | 3% | 0% | 6% | 15% | –
CN(C(=O)c1ccc(-c2cc(-c3c[nH]nc3-c3ccccn3)ccn2)cc1)C1CCOCC1 [GW810083] | 4% | 0% | 0% | 4% | 0% | 0% | 22% | 25% | 0% | 0% | –
COc1ccc(CNC(=O)NC2CCN(c3ccnc(Nc4ccc(OC)cc4)n3)C2)cc1 (centres unmarked) [GSK1379727] | 4% | 0% | 0% | 0% | 19% | 0% | 0% | 40% | 23% | 0% | –
